“And” between values parts separate entries of the source, which are not always exact repeats. Equal entries are not always repeated. Among all 270,000 compounds or so, about 5,800 (2.1%) were called active. Inconclusive results (about 16%) are left out. Only a selection was taken, and actives are over-represented in it overall. A number with no mark means an inactive call. The call rests on the fitted dose curve; in most records, active means well fitted inhibition curve with a large enough effect; inconclusive means small, poorly fitted or top-dose-only effect; inactive means flat fitted curve, though single readings scatter.
target: Microtubule-associated protein tau (Homo sapiens) (UniProt P10636); experiment: qHTS for Inhibitors of Tau Fibril Formation, Thioflavin T Binding; conditions: recombinant tau K18 P301L (four-repeat tau fragment), heparin-induced fibrillization, ThT fluorescence; series mostly up to 57.4 µM; activity, negative = inhibition: at the top concentration; further: nearly all actives have a fitted effect of over 55% in size
Sequence (P10636 561-689 P618L limits assumed): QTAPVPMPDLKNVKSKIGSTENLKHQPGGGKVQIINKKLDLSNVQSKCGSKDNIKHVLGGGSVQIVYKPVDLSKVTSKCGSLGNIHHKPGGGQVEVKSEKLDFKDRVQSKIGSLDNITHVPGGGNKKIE
Text: NIH Molecular Libraries Probe Production Network [MLPCN]
NIH Chemical Genomics Center [NCGC]
Assay Provider: Carlo Ballatore, University of Pennsylvania
The microtubule-associated protein tau is an abundant protein in the axons of neurons that stabilizes microtubules. With its ability to modulate microtubule dynamics, tau contributes directly or indirectly, to key structural and regulatory cellular functions. Particularly important is the influence tau exerts on axonal transport, which allows signaling molecules, trophic factors and other essential cellular constituents to travel along the axons. Under pathological conditions, tau becomes sequestered into insoluble aggregates called neurofibrillary tangles. This phenomenon is believed to have pathological consequences by promoting axonal transport deficits that ultimately lead to synaptic dysfunction and neuronal loss. To identify inhibitors of tau aggregation, a heparin-induced tau fibril formation assay was used that employed a recombinantly expressed fragment of tau, K18 (Q242-E372), bearing a P301L mutation (Gustke et al. 1994; Hong et al. 1998). This assay monitors tau fibrillization by Thioflavin T (ThT) fluorescence.
Gustke, N., B. Trinczek, et al. (1994). "Domains of tau protein and interactions with microtubules." Biochemistry 33(32): 9511-22.
Hong, M., V. Zhukareva, et al. (1998).
Li, W. and V. M. Lee (2006).
von Bergen, M., S. Barghorn, et al. (2001). "Mutations of tau protein in frontotemporal dementia promote aggregation of paired helical filaments by enhancing local beta-structure." J Biol Chem 276(51): 48165-74.
NCGC Assay Protocol Summary:
For screening, 2 uL/well human K18 P301L (15 uM unlabeled and 0.24 uM Alexa 594-labeled tau, final concentrations) in reagent buffer (100 mM sodium acetate pH 7) was dispensed into black solid 1536-well plates (Grenier) using a solenoid-based dispenser. Following transfer of 23 nL compound or DMSO vehicle by a pin tool, 2 uL/well heparin (20 uM final concentration) in reagent buffer was added and the plate centrifuged 15 s at 1000 RPM. Plates were incubated 6 hr at 37 C and then 1 uL/well ThT (30 uM final concentration) was added. After a 1 hr ambient incubation, the plates were read by an Envision (Perkin Elmer) to monitor ThT fluorescence (450/8 nm excitation and 510/23 nm emission).
Keywords: NIH Roadmap, MLPCN, MLI, MLSMR, NCGC, qHTS, tau, tauopathies, Alzheimer's disease, fibril, neurodegeneration, aggregation
On the % scale 0 is the no-effect control and ±100 the full control effect; potency means the concentration at half of the fitted maximal effect.

SMILES | Potency | activity, negative = inhibition
NCCc1c[nH]c2ccc(O)cc12 | inactive | –
CC[C@@H]1CN2CC[C@@H]1C[C@H]2[C@H](O)c1ccnc2ccc(OC)cc12 | – | -4.88%
Cc1cccc(N2C(=O)NC(=O)/C(=C\c3cnn(-c4ccccc4)c3)C2=O)c1 | – | -18%
Cc1ncsc1CCCl | inactive | –
CCOC(=O)C1(CCc2ccccc2)CCN(Cc2ccco2)CC1 | – | -5.91%
CCC(=NCc1ccco1)c1c(O)n(Cc2ccccc2)c(=O)[nH]c1=O | – | 1.59%
O=C(COc1ccc2ccccc2c1)N1CCN(Cc2ccncc2)CC1 | – | -0.256%
c1cc2c(cc1CCNC1CCCCCC1)OCO2 | – | -5.27%
COc1cccc(N2C(=O)NC(=O)/C(=C\c3ccc([N+](=O)[O-])s3)C2=O)c1 | 14.1 µM (active) | –
CCOCCc1c(O)[nH]c(=S)[nH]c1=O | – | -5.42%
CN1C2CC3CC1C(O3)C2O (stereo unspecified) | – | 1.06%
CCC(C)n1c(O)c(/C=N/Nc2nc3c(c(=O)n(C)c(=O)n3C)n2C)c(=O)[nH]c1=S (stereo unspecified) | 11.2 µM (active) | –
COC(=O)N(c1ccc(OC)cc1)P1(=S)OCCC(C)O1 (stereo unspecified) | 28.2 µM (active) | –
CC[N+](C)(CC)CCC[n+]1c(-c2ccccc2)c2cc(N)ccc2c2ccc(N)cc21 | 1.26 µM (active) | –
O=C1NC(=O)C(CCc2ccccn2)(Cc2cccc(Cl)c2Cl)C(=O)N1c1ccc(Br)cc1 (stereo unspecified) | – | -11.1%
COC1CC(OC2CC[C@@]3(C=O)C4CC[C@]5(C)C(C6=CC(=O)OC6)CC[C@@]5(O)C4CC[C@]3(O)C2)OC(C)C1O (stereo partly specified) | – | -5.76%
CC(=O)Oc1ccccc1C(=O)Nc1ncc([N+](=O)[O-])s1 | 11.2 µM (active) | –
CCCCC/C=C\C/C=C\C/C=C\C=C\[C@H](CCCC(=O)O)OO | inactive | –
Cc1ccc(Cn2c(C)c3cnn(CC(=O)N4CCC5(CC4)OCCO5)c(=O)c3c2C)cc1 | – | -2.65%
O=C1NC(=O)N(c2ccccc2)C(=O)/C1=C/c1ccc([N+](=O)[O-])s1 | 14.1 µM (active) | –
CC1(C)Cc2c(C#N)c(N3CCNCC3)nc(-c3ccco3)c2CS1 | – | -10.8%

SMILES | Potency | activity, negative = inhibition
C=CCN1CCC2(C)c3cc(O)ccc3CC1[C@@H]2C (stereo partly specified) | – | 15.8%
Cc1ccc2c(c1)=C/C(=C\c1c(O)[nH]c(=O)[nH]c1=O)C(=O)N=2 | – | 8.7%
c1ccc2sc(SNC3CCCCC3)nc2c1 | – | -14.2%
CN(C)[C@@H]1C(=O)C(C(N)=O)=C(O)[C@@]2(O)C(=O)C3=C(O)c4c(O)cccc4[C@@](C)(O)C3CC12 (stereo partly specified) | – | -9.02%
COc1ccccc1-c1[se]c2ccccc2c1I | – | -17.5% [at 81.4 µM]
CCOc1cccc(=NC2CCCCC2)c2c(C)[nH]c(C)c12 | 8.91 µM (active) | –
COc1ccccc1N=Nc1c(O)[nH]c(=S)[nH]c1=O | 12.6 µM (active) | –
CCCCCCCCc1[se]c2ccccc2c1Br | – | -14.5% [at 81.4 µM]
COc1c(O)ccc2c1-c1c3c(cc4c1C(C2)N(C)CC4)OCO3 (stereo unspecified) | – | -14%
CN1[C@@H]2CC[C@H]1CC(OC(=O)c1cc(Cl)cc(Cl)c1)C2 (stereo partly specified) | – | -3.74%
CC1=CC(=O)C2=C(C)C[C@H](O)[C@H]3[C@H](C)C(=O)O[C@@H]3C12 (stereo partly specified) | – | -2.24%
CN(C)c1nc(N(C)C)nc(N(C#N)CCCl)n1 | – | -3.25%
O=c1oc2ccccc2c(O)c1C(c1ccccc1O)c1c(O)c2ccccc2oc1=O | – | -12.9%
CCCN(C/C=C/I)C1CCc2ccc(O)cc2C1 (stereo unspecified) | – | -11.2%
CCN(CC)CCOC(=O)c1cc2cc(COC)ccc2o1 | – | -8.09%
CCCCN1C2CCC1CC(OC(c1ccc(F)cc1)c1ccc(F)cc1)C2 (stereo unspecified) | – | -17%
CN1CCN(Cc2ccc(OC(F)(F)F)cc2)CC1 | – | -11.3%
COc1ccccc1N=C1SCCCN1C | – | -5.08%
Cc1cccc2c3c(ccc12)C1=C(C(=O)C3=O)C(C)CO1 (stereo unspecified) | 7.94 µM (active) | –
O=C(OCCN1CCOCC1)C1(c2ccccc2)CCCC1 | – | -3.29%
COC(=O)c1ccc2[se]c(CC3CCCCC3)c(I)c2c1 | – | -9.2%

SMILES | Potency | activity, negative = inhibition
COc1ccc2[nH]cc(CCNCc3ccc(Br)cc3)c2c1 | – | -12%
Cc1ccc(CN2CCCC(C(=O)c3ccc4c(c3)OCO4)C2)cc1C (stereo unspecified) | – | -11.4%
CN(C)CC1CCCCC1OC(=O)c1ccc(Cl)c(Cl)c1 (stereo unspecified) | – | -7.82%
O=C(O)C1C2CCC(O2)C1C(=O)O (stereo unspecified) | – | -15.8%
O=C(NC(c1ccc(Cl)cc1)P(=O)(Oc1ccccc1)Oc1ccccc1)OCc1ccccc1 (stereo unspecified) | – | -4.62%
CC(=O)c1c(O)c(C)c(O)c(Cc2c(O)c3c(c(C(=O)/C=C\c4ccccc4)c2O)OC(C)(C)C=C3)c1O | 15.8 µM (active) | –
Cc1nc2ccccn2c1P(=S)(N1CCCCC1)N1CCCCC1 | – | -0.659%
CC(=O)c1c(O)c(C)c(O)c(Cc2c(O)c3c(c(C(=O)/C=C/c4ccccc4)c2O)OC(C)(C)C=C3)c1O | 15.8 µM (active) and 17.8 µM (active) and 12.6 µM (active) | –
CO[C@@H]1C[C@@H](C[C@H]2CC[C@H](C)[C@@H]([C@@H](C)C(=O)O)O2)O[C@]2(O[C@](C)([C@H]3CC[C@@](C)(C4OC([C@H]5O[C@@](O)(CO)[C@H](C)C[C@@H]5C)C[C@@H]4C)O3)C[C@H]2C)[C@@H]1C (stereo partly specified) | – | -8.15%
O=C(OCC1O[C@@H](OC(=O)c2cc(O)c(O)c(O)c2)[C@@H](OC(=O)c2cc(O)c(O)c(O)c2)[C@@H](OC(=O)c2cc(O)c(O)c(O)c2)[C@@H]1OC(=O)c1cc(O)c(O)c(O)c1)c1cc(O)c(O)c(O)c1 (stereo partly specified) | 11.2 µM (active) | –
N[C@@H](Cc1c[nH]c2ccccc12)c1nnc(SCc2c(F)cccc2Cl)o1 | – | -19.7%
CCCCC/C=C\C/C=C\C/C=C\C/C=C\CCCCCC(=O)NCCO | inactive | –
CCC(=NCCc1ccccc1)c1c(O)n(C2CCCCC2)c(=O)[nH]c1=O | – | -25.8%
CC/C(=N\NC(=O)c1ccccc1O)c1c(O)n(Cc2ccccc2)c(=O)[nH]c1=O | 22.4 µM (active) | –
CC(C)Oc1cccc(C(=O)C2CCCN(C3CCOCC3)C2)c1 (stereo unspecified) | – | -2.7%
C[N+]1(C)CCOC(O)(c2ccc(-c3ccc(C4(O)C[N+](C)(C)CCO4)cc3)cc2)C1 (stereo unspecified) | inactive | –
CCCCCCCCCCCCn1ccc(=N)cc1 | – | 1.75%
N#CC(C#N)=Cc1cc(O)c(O)c([N+](=O)[O-])c1 | 10 µM (active) and 17.8 µM (active) | –
CC[C@]1(O)C(=O)OCc2c1cc1n(c2=O)Cc2cc3ccccc3nc2-1 | – | -4.8%
